# Source: PubChem BioAssay
# JNK3 inh: JNK3 (human) kinase inhibition; AID 746; actives 0.61% (n = 60,000); inhibition, % at 8 µM; P53779; purified JNK3 kinase activity, HTS; in the data active = inhibition above about 17%;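 note: 0% = DMSO and 100% = reference inhibitor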
# PKA inh: blocks human protein kinase A activity; PKA Kemptide phosphorylation, Kinase-Glo ATP luminescence; P17612; inhibition, % at 6 µM; actives 0.1% (n = 65,000); AID 524;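 active = inhibition above the screen-wide mean inhibition plus 3 SD, cut at about 21% in these data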
# ROCK2 blocker: blocks human Rho kinase 2 activity | O75116 | purified ROCK2, Kinase-Glo ATP depletion luminescence | inhibition, % at 6 µM | actives 0.35% (n = 60,000);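 active = inhibition above the screen-wide mean inhibition plus 3 SD, cut at about 18% in these data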;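 note: plate controls were DMSO wells for no effect and Y-27632 control wells after no-enzyme background subtraction for full effect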
# Her2 expr inh: Her2 kinase expression inhibition; P04626; SKBR-3 HER2 protein level, AlphaScreen, 18-24 h; active compounds read low; HER2 level % of control, % at 10 µM; actives 0.69% (n = 65,000); AID 645;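 active = HER2 level under 5% of the carrier-only control; inconclusive = no clear call, values can overlap the other calls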;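 note: 100% = DMSO carrier and 0% = 500 nM PU-H71 HSP90 inhibitor; lower value means stronger loss of Her2 protein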
# mHtt clearance: compounds clearing mutant huntingtin protein. HeLa Exon1htt(103Q)mCFP, aggregate imaging; zero = plate's median compound well. inhibition, % at 1.5 µM. actives 0.42% (n = 47,000). AID 853;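 active = inhibition of aggregate fluorescence above about 70%, also judged a hit by eye on the cell image, limit read from the data, passing the limit was not always enough; inconclusive = no rule stated for this call; inactive = not judged a hit on image review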;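 note: cells exposed to compound for three days before fixation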
# SKBR3 24h inh: SK-BR-3 proliferation inhibitors | viability, % at 10 µM | AID 847 | actives 0.47% (n = 41,000) | SK-BR-3 viability, CellTiter-Glo ATP luminescence, 24 h; active compounds read low;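 active = viability at or below the median of all test compounds minus 3 SD, in both replicates if run twice, cut at about 45% in these data; inconclusive = duplicate replicates that disagree with each other; inactive = viability above that cutoff in every replicate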;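 note: 100% = median untreated cell wells and 0% = median positive control drug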
# An asterisk follows results filed as active; ? = inconclusive; / = not tested or not shown. Shown are actives, neighbours in structure and some others; about 1.4% of the full set was active somewhere.
SMILES,JNK3 inh,PKA inh,ROCK2 blocker,Her2 expr inh,mHtt clearance,SKBR3 24h inh
COc1cc(C(=O)NCc2cn3ccccc3n2)cc(OC)c1OC,58*,8,4,95,/,106
COc1ccc2c(c1OC)C(=O)OC2Nc1ccccn1 (configuration not stated),4,-10,-4,65,30,96
COC(=O)c1cc(NC(=O)c2c(Cl)nc3sccn23)cc(C(=O)OC)c1,-1,4,4,20,-50,26*
c1ccc2c(c1)nc(N1CCOCC1)c1c3ccccc3[nH]c21,59*,5,-2,70,-1,108
COC(=O)c1ccccc1NC(=O)c1cc(-c2ccc(OC)c(OC)c2)on1,-4,-2,-2,97,71*,81
CC[C@@H](C)[C@H](NC(=O)OC(C)(C)C)c1nnc(S(=O)(=O)Cc2cc(C)ccc2C)o1,0,-9,-8,-13*,/,97
CCOc1ccccc1C1CC(c2ccc(Br)cc2)Nc2nc(N)nn21 (configuration not stated),5,2,-1,74,48,/
CN1CCN(CC(=O)N2CCn3c4c(c5cc(C6CCCCC6)ccc53)CCCC42)CC1 (configuration not stated),5,0,3,-16*,-53,/
Cc1nc2sccn2c1-c1nc(C2CC2)c(C(=O)c2ccc3c(c2)NC(=O)CO3)s1,-1,2,3,89,/,/
COc1ccc(N2CCN(C(c3ccccc3)c3sc4nc(C)nn4c3O)CC2)cc1 (configuration not stated),-4,2,2,94,/,/
Cc1cc(SCCC(=O)O)nc2ccccc12,7,5,8,108,/,89
N#CCCCSc1nnc(-c2ccc(Cl)cc2)n1-c1ccccc1,2,4,-1,109,/,74
c1nc(NC2CCCCC2)c2[nH]cnc2n1,8,39*,34*,54,/,86
Cc1ccc(S(=O)(=O)c2c(C)nn(C(C)(C)C)c2OC(=O)c2ccc(Br)o2)cc1,7,5,5,4.1*,-14,/
O=C(NC1CCCCCC1)c1ccc(CN2CCOCC2)cc1,/,/,/,/,4,/
CNC(=O)c1ccccc1NC(=O)c1cccc(S(=O)(=O)N2CCC(C)CC2)c1,-2,10,10,157,/,43*
Cc1ccc2[nH]cc(C(=O)NCc3cccs3)c(=O)c2c1,/,/,/,/,-21,/
COc1cccc(NC(=O)N2CCC(C(N)=O)(N3CCCCC3)CC2)c1,-1,6,6,50,-6,40*
O=S(=O)(c1cccs1)N1CCCc2ccccc21,-5,-5,-5,96,1,90
CC(=O)Nc1ccc(S(=O)(=O)N2CCN(c3nc(NC4CCCC4)c4ccccc4n3)CC2)cc1,-6,1,4,-9.2*,/,41*
Cn1nnnc1Sc1ncnc2scc(-c3ccccc3)c12,-1,8,7,0.6*,/,/
Cc1[nH]c(=O)[nH]c(=O)c1CSc1nnc([C@@H](NC(=O)OC(C)(C)C)C(C)C)o1,6,3,8,109,18,82
CN(CCO)c1ncnc2nc[nH]c12,-3,15,37*,101,37,/
COCCN1Cc2cccc(C(=O)NCc3ccc4c(c3)OCO4)c2C1=O,23*,-3,-2,88,/,/
NCCCCCNC(=O)/C=N\O,-3,6,5,130,/,80
SMILES,JNK3 inh,PKA inh,ROCK2 blocker,Her2 expr inh,mHtt clearance,SKBR3 24h inh
Cc1sc2c(c1C)c(=O)nc1n2Cc2ccccc2-1,/,/,/,/,22,/
CCOC(=O)c1ccc(CNC(=O)Cn2nnc(-c3ccc(C)cc3)n2)o1,5,9,3,94,-14,91
CC1(C)CC(=O)c2c(noc2-c2ccccc2)C1,9,12,7,107,/,/
CCOC(=O)c1c(C)oc2c1c(C=NC1CCS(=O)(=O)C1)c(O)c1ccccc12 (configuration not stated),-5,-4,0,63,/,56
Cc1ccc(CCNC(=O)C2CCCN(S(=O)(=O)c3cnc[nH]3)C2)cc1 (configuration not stated),1,2,6,100,70*,/
CCCc1cc(=O)[nH]c(SCC(=O)N2CCN(S(=O)(=O)c3ccc(C)cc3)C2)n1,11,8,1,82,15,/
Nc1nnc(Cc2ccc(Cl)c(Cl)c2)s1,0,0,3,126,-7,120
c1coc(CNc2ncnc3nc[nH]c23)c1,-4,17,25*,118,/,/
c1ccc(Cn2ncc3c(NCc4ccco4)ncnc32)cc1,0,4,-1,66,/,76
CCOP(=O)(c1ccc(N(C)C)cc1)C(O)c1c(Cl)cccc1Cl (configuration not stated),-3,0,1,-16*,/,75
